From PubChem BioAssay AID1224921 (Broad Institute, 2016)
Hit rate of the full screen: of about 1,400 compounds, about 350 (25%) were called active. Roughly 2% stayed inconclusive and do not appear here. The rule behind the calls is not given here. These entries were drawn from the full list. Potency and affinity values are given separately.

Experiment: inhibitors of Clostridioides difficile proliferation – 4-point retest, confirmation (AID 1224921);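 note: plate controls were DMSO wells for no effect and levofloxacin 16 µg/mL wells for full effect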
Conditions: Clostridioides difficile clinical isolate growth, OD600, 24 h, active compounds read low; at 30 µM unless noted

Max activity, inactive:
N#C[C@H]1[C@H](c2ccc(C#Cc3ccccc3F)cc2)[C@@H](CO)N1C(=O)C1CCCCC1 15.2% [at 1.95 µM]
CCC(=O)Nc1ccc2c(c1)OC[C@@H](C)N(Cc1ccccc1)C[C@H](C)[C@@H](OC)CN(C)C2=O 21.5%
COc1ccc(CN(C)C[C@H]2OCCCC[C@@H](C)Oc3ccc(NC(=O)Nc4ccc(C(F)(F)F)cc4)cc3C(=O)N([C@@H](C)CO)C[C@H]2C)cc1 38.8% [at 1.95 µM]
COc1ccc(CN(C)C[C@@H]2OCCCC[C@H](C)Oc3ccc(NC(=O)Nc4ccc(F)cc4)cc3C(=O)N([C@@H](C)CO)C[C@H]2C)cc1 23.6%
COc1ccc(CN(C)C[C@@H]2OCCCC[C@H](C)Oc3ccc(NC(=O)Nc4ccc(C(F)(F)F)cc4)cc3C(=O)N([C@@H](C)CO)C[C@H]2C)cc1 21.3% [at 8 µM]
COc1ccc(CN(C)C[C@H]2OCCCC[C@H](C)Oc3ccc(NC(=O)Nc4ccc(C(F)(F)F)cc4)cc3C(=O)N([C@H](C)CO)C[C@@H]2C)cc1 35.8%
COc1ccc(CN(C)C[C@H]2OCCCC[C@H](C)Oc3ccc(NC(=O)Nc4ccc(C(F)(F)F)cc4)cc3C(=O)N([C@H](C)CO)C[C@H]2C)cc1 38.6% [at 1.95 µM]
COc1ccc(CN(C)C[C@@H]2OCCCC[C@@H](C)Oc3ccc(NC(=O)Nc4ccc(C(F)(F)F)cc4)cc3C(=O)N([C@H](C)CO)C[C@H]2C)cc1 35.6% [at 8 µM]
COc1cccc(C#Cc2ccc([C@H]3[C@@H](CO)N(C(=O)C4CC4)[C@H]3C#N)cc2)c1 19.6%
CO[C@@H]1CN(C)C(=O)c2cc(NC(=O)c3ccccc3)ccc2OC[C@H](C)N(C)C[C@H]1C 6.89% [at 8 µM]
CO[C@@H]1CN(C)C(=O)c2cc(NS(=O)(=O)c3cn(C)cn3)ccc2OC[C@@H](C)N(Cc2cccc(Cl)c2)C[C@H]1C 31.5%
C[C@H](CO)N1C[C@H](C)[C@@H](CN(C)C(=O)NC2CCCCC2)Oc2c(NC(=O)Nc3cccc4ccccc34)cccc2C1=O 61.2%
C[C@@H]1CCCCO[C@@H](CN(C)Cc2ccc3c(c2)OCO3)[C@H](C)CN([C@H](C)CO)C(=O)c2cc(NC(=O)Nc3ccc(F)cc3)ccc2O1 18%
CCCN1C[C@@H](C)[C@H](OC)CN(C)C(=O)c2cc(NC(=O)Nc3cccc(OC)c3)ccc2OC[C@H]1C -7.34% [at 1.95 µM]
CCCN1C[C@@H](C)[C@H](OC)CN(C)C(=O)c2ccc(NC(=O)Nc3c(C)noc3C)cc2OC[C@@H]1C 21.5%
CCCN1C[C@@H](C)[C@H](OC)CN(C)C(=O)c2ccc(NC(=O)CC)cc2OC[C@@H]1C 3.36%
COc1ccc(NC(=O)Nc2ccc3c(c2)[C@@H]2C[C@@H](CC(=O)NCc4ccccc4F)O[C@H](CO)[C@@H]2O3)cc1 -14.3%
C[C@@H]1CN([C@@H](C)CO)C(=O)c2cccc(NS(=O)(=O)c3ccc(Cl)cc3)c2O[C@@H]1CN(C)Cc1ccc(C(F)(F)F)cc1 20.4% [at 1.95 µM]
COc1ccc(CN(C)C[C@H]2OCCCC[C@@H](C)Oc3ccc(NC(=O)Nc4ccc5c(c4)OCO5)cc3C(=O)N([C@H](C)CO)C[C@H]2C)cc1 17.6%
C[C@H](CO)N1C[C@H](C)[C@@H](CN(C)Cc2ccc3c(c2)OCO3)OCCCC[C@H](C)Oc2ccc(NC(=O)Nc3ccc4c(c3)OCO4)cc2C1=O 12.4%
Cc1ccc(S(=O)(=O)Nc2ccc3c(c2)C(=O)N([C@H](C)CO)C[C@@H](C)[C@H](CN(C)Cc2ccc(Cl)c(Cl)c2)OCCCC[C@H](C)O3)cc1 39% [at 1.95 µM]
CCCN(C)C[C@H]1OCCCC[C@H](C)Oc2ccc(NS(=O)(=O)c3c(C)noc3C)cc2C(=O)N([C@@H](C)CO)C[C@@H]1C 19% [at 8 µM]
COc1ccc(CN(C)C[C@H]2OCCCC[C@H](C)Oc3ccc(NC(=O)Nc4ccc5c(c4)OCO5)cc3C(=O)N([C@H](C)CO)C[C@H]2C)cc1 21.6%
C[C@@H]1CCCCO[C@@H](CN(C)Cc2ccc3c(c2)OCO3)[C@H](C)CN([C@@H](C)CO)C(=O)c2cc(NC(=O)Nc3ccc4c(c3)OCO4)ccc2O1 14.9%
C[C@@H]1CN([C@@H](C)CO)C(=O)c2cc(NC(=O)Nc3ccc(F)cc3)ccc2O[C@@H](C)CCCCO[C@H]1CN(C)Cc1ccc2c(c1)OCO2 20.9%
Cc1ccc(S(=O)(=O)Nc2ccc3c(c2)C(=O)N([C@@H](C)CO)C[C@H](C)[C@@H](CN(C)Cc2ccc(Cl)c(Cl)c2)OCCCC[C@@H](C)O3)cc1 8.85%
C[C@@H]1CN([C@@H](C)CO)C(=O)Cc2cc(NS(C)(=O)=O)ccc2O[C@H]1CN(C)Cc1ccccc1 38.5% [at 35 µM]
N#C[C@H]1[C@@H](c2ccccc2)[C@@H](CO)N1S(=O)(=O)c1ccc(-c2ccccc2)cc1 40.9%
Cc1ccc(-c2cnc3c(c2)C(=O)N([C@@H](C)CO)C[C@H](C)[C@@H](CN(C)C(=O)c2ccccc2)O3)cc1 -9.22% [at 0.5 µM]
CN(C)CC(=O)N[C@H]1C=C[C@H](CC(=O)NCCN2CCCCC2)O[C@@H]1CO 12.7% [at 8 µM]
N#C[C@H]1[C@@H](c2ccc(-c3ccccc3)cc2)[C@@H](CO)N1C(=O)Cc1ccncc1 13.6%
CCC(=O)N[C@@H]1C=C[C@@H](CC(=O)OC)O[C@H]1CO -12.2% [at 8 µM]
C[C@@H]1CN([C@H](C)CO)S(=O)(=O)c2ccc(C#CCC3CCCC3)cc2O[C@@H]1CN(C)C(=O)c1ccccn1 46.2% [at 8 µM]
C[C@@H]1CN([C@H](C)CO)C(=O)c2cccc(N(C)C)c2O[C@H]1CN(C)Cc1ccc(C(F)(F)F)cc1 26.1%
CO[C@H]1CN(C)C(=O)c2ccc(NC(=O)c3ccc(F)cc3)cc2OC[C@@H](C)N(C(=O)CN(C)C)C[C@H]1C -10.6% [at 1.95 µM]
C[C@@H]1CCCCO[C@H](CN(C)CC2CCCCC2)[C@@H](C)CN([C@H](C)CO)C(=O)c2cc(NC(=O)Nc3cccc4ccccc34)ccc2O1 12.9% [at 8 µM]
C[C@H](CO)N1C[C@H](C)[C@@H](CN(C)CC2CCCCC2)OCCCC[C@H](C)Oc2ccc(NC(=O)Nc3cccc4ccccc34)cc2C1=O 21.6%
C[C@H]1CCCCO[C@@H](CN(C)CC2CCCCC2)[C@@H](C)CN([C@@H](C)CO)C(=O)c2cc(NC(=O)Nc3cccc4ccccc34)ccc2O1 27.7% [at 8 µM]
C[C@@H]1CCCCO[C@H](CN(C)CC2CCCCC2)[C@H](C)CN([C@@H](C)CO)C(=O)c2cc(NC(=O)Nc3cccc4ccccc34)ccc2O1 -10.7%
C[C@@H]1CN([C@H](C)CO)S(=O)(=O)c2ccc(C#CCC3CCCC3)cc2O[C@H]1CN(C)C(=O)c1ccccn1 43.5%
CO[C@@H]1CN(C)C(=O)c2ccc(NC(C)=O)cc2OC[C@@H](C)N(Cc2cc(F)ccc2F)C[C@H]1C -9.54% [at 8 µM]
Cc1ccc(-c2ccc3c(c2)O[C@@H](CN(C)Cc2cccnc2)[C@@H](C)CN([C@@H](C)CO)S3(=O)=O)cc1 35.1%
CN(C)C(=O)c1ccc(-c2ccc([C@@H]3[C@@H](CO)N(C(=O)C4CCCCC4)[C@H]3C#N)cc2)cc1 -13.2% [at 0.5 µM]
C[C@H]1CCCCO[C@@H](CN(C)C(=O)Nc2ccc(C(F)(F)F)cc2)[C@@H](C)CN([C@@H](C)CO)C(=O)c2cc(NS(=O)(=O)c3ccc(Cl)cc3)ccc2O1 12.1%
C[C@H](CO)N1C[C@H](C)[C@H](CN(C)C(=O)Nc2ccc(C(F)(F)F)cc2)OCCCC[C@H](C)Oc2ccc(NS(=O)(=O)c3ccc(Cl)cc3)cc2C1=O 14.5%
COc1ccc(NC(=O)Nc2cccc3c2O[C@H](CN(C)C(=O)NC2CCCCC2)[C@@H](C)CN([C@H](C)CO)C3=O)cc1 -16%
CO[C@H]1CN(C)C(=O)c2cc(NS(=O)(=O)c3ccc(Cl)cc3)ccc2OC[C@@H](C)N(C(=O)NC(C)C)C[C@@H]1C 11.8%
C[C@H](O)C#Cc1ccc2c(c1)O[C@@H](CN(C)C(=O)c1ccccc1)[C@@H](C)CN([C@@H](C)CO)S2(=O)=O -12.7%
C[C@H](CO)N1C[C@H](C)[C@@H](CN(C)Cc2ccccn2)Oc2cc(C3=CCCCC3)ccc2S1(=O)=O 33.3%
C[C@@H]1CN([C@@H](C)CO)C(=O)Cc2cc(N(C)C)ccc2O[C@H]1CN(C)Cc1ccccc1 9.89%
CO[C@@H]1CN(C)C(=O)c2cc(NC(=O)NC(C)C)ccc2OC[C@H](C)N(C)C[C@@H]1C -5.88%
CCS(=O)(=O)Nc1ccc2c(c1)OC[C@H](C)NC[C@@H](C)[C@@H](OC)CN(C)C2=O 10.9%
CN(C)C(=O)c1ccc(-c2ccc([C@@H]3[C@@H](C#N)N(C(=O)C4CC4)[C@H]3CO)cc2)cc1 19.6% [at 1.95 µM]
O=C(Nc1cc(F)ccc1F)N[C@H]1CC[C@H](CC(=O)N2CCc3ccccc3C2)O[C@@H]1CO -10.9% [at 8 µM]
